Results filed as inconclusive are left out. Unmarked numbers belong to inactive results. Active and inactive are the calls of the source. Calls follow the shape of the dose curve; as a rule, active = well fitted cell-killing curve with a large enough effect in the repeat runs; inconclusive = weak or mixed curves, or effect the other way; inactive = no such curve, though single readings can be large or run the other way.
assay: qHTS assay to identify aromatase inhibitors - cell viability counter screen (AID 743084); conditions: MCF-7 aro ERE viability, CellTiter-Fluor, 24 h; series mostly up to 70.3 µM; activity change, negative = cytotoxicity: at the top concentration;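 also: cells stimulated with testosterone during compound exposure; nearly all actives have a fitted effect of over 55% in size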
% is scaled to controls: 0 for no effect and ±100 for the full control effect.

Structure (SMILES) | activity change, negative = cytotoxicity | Potency
O=[N+]([O-])c1ccc(CBr)cc1 | 0.175% [at 95 µM] | 
CC(Cl)(Cl)[N+](=O)[O-] | 22.2% | 
CC(C)CP(=S)(S)CC(C)C | -2.59% | 
COC(=O)c1c(C(F)F)nc(C(F)(F)F)c(C2=NCCS2)c1CC(C)C | 7.1% | 
CCS(=O)(=O)C(C)(C)S(=O)(=O)CC | -2.47% | 
O=C1c2ccccc2C(=O)c2ccccc21 | -0.775% | 
COC(=O)c1ccccc1S(=O)(=O)NC(=O)Nc1nc(C)cc(C)n1 | -2.53% | 
CCCCc1c(C)nc(NCC)[nH]c1=O | 13.7% | 
CCOP(=S)(OCC)Oc1nc(Cl)n(C(C)C)n1 | 15.1% | 
CCC1(c2ccccc2)C(=O)NC(=O)NC1=O |  | inactive
Nc1cc2c3c(c1)C(c1ccccc1)=N[C@@H](NC(=O)c1cccnc1)C(=O)N3CC2 | 4.08% | 
CC(C1CC1)C(O)(Cn1cncn1)c1ccc(Cl)cc1 (stereo not drawn) | 7.74% | 
C1CCC(C2CCCCC2)CC1 | -0.129% | 
C#CCN1C(=O)COc2cc(F)c(N3C(=O)C4=C(CCCC4)C3=O)cc21 | 4.54% | 
COc1cc(OC)nc(Oc2cccc(Oc3nc(OC)cc(OC)n3)c2C(=O)O)n1 | 8.19% | 
CCC(C)(C)c1cc(-n2nc3ccccc3n2)c(O)c(C(C)(C)CC)c1 | -22.3% [at 95 µM] | 
[Cl][Sn]([Cl])([Cl])[Cl] | 16.1% [at 95 µM] | 
CNC(=O)Oc1c(C(C)(C)C)cc(C)cc1C(C)(C)C | 1.16% | 
CSc1nc(N=[N+]=[N-])nc(NC(C)C)n1 | 10.5% | 
Cc1ncsc1CCCl | 4.5% | 
CCCSC(=O)Cl | 0.113% [at 95 µM] | 
COC(=O)C(C)Oc1ccc(Oc2ccc(Cl)cc2Cl)cc1 (stereo not drawn) | 11.3% | 
CCOC(=O)CP(=O)(OCC)OCC | -1.13% | 

— PubChem BioAssay (Tox21)
